Source: the supplement of paper PMC13380429

These molecules were tested on Vero E6 infected with SARS-CoV-2 (assay: morphology score (similarity to uninfected cells); higher = more like uninfected cells). Conditions: 24 h.
`OC[C@H]1NCC[C@@H](O)[C@@H]1O` [fagomine] (10 µM) showed a morphology score of -0.0114. `O=C(NC1CCOCC1)c1ccc(-c2cc(-c3c[nH]nc3-c3ccccn3)ccn2)cc1` (10 µM) was tested, and the morphology score was -0.0411. `Cc1cc(C)nc(SCC(=O)Nc2ncc(Cc3cccc4ccccc34)s2)n1` (10 µM) showed a morphology score of 0.211. Molecule `O=C(O)CCCN1C(=O)c2cccc3cccc(c23)C1=O` [isodibut] (10 µM) has a morphology score of 0.205. In the case of `CCCCCCCCOc1ccccc1C(=O)Nc1ccc(C(=O)OCC[N+](C)(CC)CC)cc1` [otilonium] (10 µM), the morphology score is reported as 0.299. For `COc1cc(C[C@H]2c3cc(OC)c(OC)cc3CCN2C)c(Oc2cc3c(cc2OC)-c2c(OC)c(OC)cc4c2[C@H](C3)N(C)CC4)cc1OC` [thaliblastine] (10 µM), the morphology score was 0.443. Molecule `N#C/C(=C\c1ccc(O)c(O)c1)C(=O)NCCCc1ccccc1` (0.833333 µM) has a morphology score of -0.0747. `O=C(Nc1ccc(S(=O)(=O)Nc2ccccc2Cl)c(Cl)c1)c1ccccn1` (10 µM) was tested, and the morphology score was -0.132. Work on `c1ccc(CNCc2ccc(CN3CCCNCCNCCCNCC3)cc2)nc1` (10 µM) yielded a morphology score of 0.129. In the case of `C[C@@H]1O[C@@H](O[C@@H]2[C@@H](O)[C@H](OCCc3ccc(O)c(O)c3)O[C@H](CO)[C@H]2OC(=O)/C=C/c2ccc(O)c(O)c2)[C@H](O)[C@H](O)[C@H]1O` [verbascoside] (10 µM), the morphology score is reported as 0.0986. `COC(=O)c1ccc2c(c1)NC(=O)/C2=C(\Nc1ccc(N(C)C(=O)CN2CCN(C)CC2)cc1)c1ccccc1` [nintedanib] (10 µM) gave a morphology score of -0.0524. With `C/C(=N\NC(=O)[C@@H]1C(=O)NC[C@H]1c1ccccc1)c1cccc(Br)c1` (10 µM) the morphology score was -0.162. `CN[C@@H](C)[C@H](O)c1ccccc1` [ephedrine] (10 µM) gave a morphology score of -0.038. `CCCOC(=O)c1ccccc1` [propyl-benzoate] (10 µM) gave a morphology score of 0.105. For `Cc1cc(O)c(C(=O)N[C@@H](C(=O)N[C@@H]2C(=O)N3C(C(=O)O)=C(CSc4nnnn4C)CS[C@H]23)c2ccc(O)cc2)cn1` [cefpiramide] (10 µM), the morphology score was 0.00194. `Nc1n[nH]c2nc3ccccc3nc12` [CDK1-5-inhibitor] (10 µM) was tested, and the morphology score was -0.113. With `NC(=O)C(c1ccccc1)(c1ccccc1)[C@@H]1CCN(CCc2ccc3c(c2)CCO3)C1` [darifenacin] (10 µM) the morphology score was -0.025. With `Nc1nc(Nc2ccc(S(N)(=O)=O)cc2)nn1C(=O)c1c(F)cccc1F` (0.833333 µM) the morphology score was -0.114. Work on `C[C@@H]1CCCN1CCc1cc2cc(-c3ccc(C#N)cc3)ccc2o1` (10 µM) yielded a morphology score of 0.44. `[O-][n+]1ccccc1[S-].[O-][n+]1ccccc1[S-].[Zn+2]` [pyrithione-zinc] (10 µM) showed a morphology score of 0.0399. Molecule `O=C1NCCc2[nH]c(-c3ccncc3)cc21` (0.833333 µM) has a morphology score of 0.0617. Molecule `CC(CCc1ccc(O)cc1)NCC(O)c1ccc(O)cc1` (stereo not drawn) [ractopamine] (10 µM) has a morphology score of -0.0659. Molecule `CN1C(=O)OC(C)(C)C1=O` [trimethadione] (10 µM) has a morphology score of 0.1. `Cn1nnc2c(C(N)=O)ncn2c1=O` [temozolomide] (10 µM) gave a morphology score of -0.0949. For `CCCCCCCCc1ccc(-c2ccc(C(=O)O)cc2)cc1` (10 µM), the morphology score was -0.0106. For `Clc1ccccc1C(c1ccccc1)(c1ccccc1)n1ccnc1` [clotrimazole] (10 µM), the morphology score was 0.254. `CN(C)[C@@H]1C(O)=C(C(N)=O)C(=O)[C@@]2(O)C(O)=C3C(=O)c4c(O)ccc(Cl)c4[C@@](C)(O)[C@H]3C[C@@H]12` (10 µM) was tested, and the morphology score was 0.129. `CSCC[C@H](NC(=O)[C@H](CC(C)C)NC(=O)[C@@H](Cc1c[nH]c2ccccc12)NC(=O)[C@H](Cc1ccccc1)N(C)C(=O)[C@@H](Cc1c[nH]c2ccccc12)NC(=O)[C@@H](N)CCCNC(=N)N)C(N)=O` [antagonist-g] (10 µM) showed a morphology score of -0.124.
